Reference: PubChem BioAssay AID1903 (Southern Research Specialized Biocontainment Screening …, 2009)
“And” between values parts separate entries of the source, which are not always exact repeats. Equal entries are not always repeated. The campaign covered roughly 310,000 compounds. About 1,200 (0.39%) were called active. How the calls were made is not given here. A selection follows. Entries with a potency or affinity are not part of this list.

What follows are compounds tested against Large T antigen (Simian virus 40) (UniProt P03070) (assay: SV40 large T antigen inhibitors, biochemical (AID 1903)). Details: SV40 large T antigen ATPase/helicase inhibition assay; at 20 µM; stronger effect = higher value.
Chain of Large T antigen (Simian virus 40) (P03070 whole entry, looked up): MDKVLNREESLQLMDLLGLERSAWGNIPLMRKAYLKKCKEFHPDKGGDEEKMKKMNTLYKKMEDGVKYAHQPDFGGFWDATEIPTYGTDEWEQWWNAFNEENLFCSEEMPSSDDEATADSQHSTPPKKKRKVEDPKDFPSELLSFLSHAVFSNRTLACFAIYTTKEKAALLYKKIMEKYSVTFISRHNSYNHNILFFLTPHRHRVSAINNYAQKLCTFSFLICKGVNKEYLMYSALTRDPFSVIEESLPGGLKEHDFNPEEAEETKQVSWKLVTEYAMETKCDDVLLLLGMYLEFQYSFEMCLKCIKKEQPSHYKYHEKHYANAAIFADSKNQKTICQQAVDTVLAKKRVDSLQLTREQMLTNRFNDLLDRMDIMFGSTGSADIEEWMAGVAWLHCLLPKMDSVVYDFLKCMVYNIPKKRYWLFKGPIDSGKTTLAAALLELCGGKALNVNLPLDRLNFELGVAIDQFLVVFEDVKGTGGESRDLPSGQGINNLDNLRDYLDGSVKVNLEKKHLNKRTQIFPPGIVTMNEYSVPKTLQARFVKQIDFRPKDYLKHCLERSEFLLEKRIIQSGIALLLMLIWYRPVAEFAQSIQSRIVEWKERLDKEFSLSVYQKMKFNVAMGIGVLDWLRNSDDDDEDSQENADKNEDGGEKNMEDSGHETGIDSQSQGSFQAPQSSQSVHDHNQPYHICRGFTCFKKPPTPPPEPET

inhibition, inactive:
CCOC(=O)c1c(C)nc2ccccc2c1-c1ccccc1 5.96%, O=C(/C=C/Nc1ccccc1)c1ccccc1 10.3%, COc1ccc(N/C=C/C(=O)C(F)(F)F)cc1 9.63%, CN(C)c1ccc(N/C=C/C(=O)C(C)(C)C)cc1 27.8%, CN(C)c1ccc(N/C=C/C(=O)c2ccc(F)cc2)cc1 18.2%, Cc1ccc(-c2nn(-c3ccccc3)cc2C(N)=O)o1 1%, COc1ccc(CN2CCN(C(=O)CCC(=O)Nc3nnc(C(F)(F)F)s3)CC2)cc1F 25.2%, CCn1c(C)nc2cc(C(=O)N/N=C(\C)c3ccc(N4CCOCC4)cc3)ccc21 9.23%, O=C1[C@H]2CCCC[C@H]2C(=O)N1CCCCN1CCN(c2nsc3ccccc23)CC1 11.2%, Oc1c(CN2CCCC(C(F)(F)F)C2)cc(Cl)c2ccccc12 (stereo not drawn) 6.33%, COc1ccc(CN2C(=O)CSCC2=O)cc1OC 23.5%, CC1CCCN(S(=O)(=O)c2cnc[nH]2)C1 (stereo not drawn) 16.4%, CC(=O)c1ccc([N+](=O)[O-])c(CS(=O)(=O)c2ccc(Cl)cc2)c1 2.52%, Cc1ccc(S(=O)(=O)Cc2ccc([N+](=O)[O-])cc2)cc1 12.8%, C=CCNc1nc(-c2cc3ccccc3o2)cs1 16.7%, COc1ccc([C@@H]2CC=C(C(=O)O)[C@H](c3cccc(Cl)c3)N2S(=O)(=O)c2ccccc2C)cc1 20.5%, COc1cc(-c2cc(=O)c3c(O)c(OC)c(OC)c(OC)c3o2)cc(OC)c1OC 1.45%, COc1cc(-c2cc(=O)c3c(O)cc(O)cc3o2)ccc1O 11.8%, COc1ccc(-c2cc(=O)c3ccccc3o2)cc1 4.04%, COc1ccc(-c2cc(=O)c3c(OC)c(OC)c(OC)c(OC)c3o2)cc1OC 8.13% and 2.63% and 16.4%, Nc1nnc(-c2cccc([N+](=O)[O-])c2)o1 -0.81%, CCCCCCn1cc(C(=O)OCC)c(=O)c2cc(F)c(F)cc21 20.5%, CCC(C)C(NC(=O)C(N)CC(C)C)C(=O)NC(CCC(=O)OCc1ccccc1)C(N)=O (stereo not drawn) -6.23%, COC(=O)c1cc(NCc2cccs2)ccc1N1CCOCC1 36.1%, O=C(O)c1cc(NCc2cccs2)ccc1N1CCOCC1 16.1%, O=C(O)c1ccc(NCc2cccs2)cc1 5.7%, CC(=O)Nc1ccc(NCc2cccs2)cc1 15.1%, O=C(COC(=O)COc1ccccc1[N+](=O)[O-])Nc1ccc(S(=O)(=O)N2CCCCC2)cc1 9.97%, CC(=O)Nc1ccc(NC(=O)CSc2nnc(NC(=O)c3cccc(F)c3)s2)cc1 7.35%, COc1ccc(CC2(CO)COc3ccccc3C2=O)cc1 (stereo not drawn) 18%, CCn1c(SCC(=O)Nc2cc(OC)ccc2OC)nnc1C1CCCCC1 5.72%, CN(C)C(=O)COC(=O)c1cc(Cl)cc(Cl)c1N 7.1%, CCOC(=O)C1=C(CCc2ccccc2)NC(=O)NC1c1ccc(C#N)cc1 (stereo not drawn) 13.1%, O=C(Nc1ccc(N2CCOCC2)cc1)C1CCN(S(=O)(=O)c2ccccc2F)CC1 13.6%, O=C1C(Cl)=C(N2CCOCC2)C(=O)N1c1ccccc1F 11.2%, O=C1C(Cc2ccccc2)Nc2ncnc(N3CCOCC3)c2N1Cc1ccc(Cl)cc1 (stereo not drawn) 9.83%, Cn1c(=Nc2ccccc2)sc2ccccc21 -5.34%, COc1ccc(N=c2sc3ccccc3n2C)cc1 7.43%, CC1CCCCN1c1ncnc2ccccc12 (stereo not drawn) 0.555%, CC(C)OC(=O)Cc1nc2sc(-c3ccccc3)cc2c(=O)[nH]1 6.88%, CN(C)Cc1ccccc1Sc1ccc(Br)cc1 9.88%, CNCc1ccccc1Sc1ccc(O)c(O)c1 -1%, CCN(CC)Cc1ccccc1Sc1ccccc1 16.5%, CNCc1ccccc1Sc1cccc(O)c1 25.7%, CCC(C)C(NC(=O)c1ccc(Cl)cc1)C(=O)Nc1cccnc1 (stereo not drawn) -3.25%, CCOC(=O)c1c(NC(=O)CSc2nnnn2C)sc(CC)c1C 4.57%, O=C(N/C(=C/c1cccs1)C(=O)N1CCOCC1)c1ccccc1 6.38%, COc1ccc(Nc2nc(N3CCCCC3)c3ccccc3n2)cc1 8.24%, CN1CCN(c2nc(-c3ccccc3O)nc3ccccc23)CC1 3.42%, COc1ccc(Nc2nc(N3CCCC3)c3ccccc3n2)cc1 17.3%, Cc1ccc(Nc2nc(N3CCOCC3)c3ccccc3n2)cc1 6.59%, COc1ccc(OC)c(NC(=O)CSc2ccc(-c3ccco3)nn2)c1 11.7%, CC(C)(C)OC(=O)[C@H](Cc1ccccc1)NC(=O)c1nc[nH]c1C(=O)N1CCN(c2ccccc2)CC1 10.9%, Cc1cc(C(=O)NNC(=S)NCc2ccco2)n(C)n1 -6.03%, CC(=O)OCCCNc1cc(Sc2nc3ccccc3s2)c2nonc2c1[N+](=O)[O-] 22%, CCC(=O)OCCNc1cc(Sc2nc3ccccc3s2)c2nonc2c1[N+](=O)[O-] 10.9%, CC(C)C(=O)N1CCC(Cc2ccccc2)CC1 12.3%, O=C1C=CC(=O)N1c1ccc(I)cc1Cl 8.61%, COc1cc(Cl)c(S(=O)(=O)N2CCCC2)cc1Cl 17.9%, CNC(=O)COC(=O)c1nc(-n2nc(C)cc2C)ccc1Cl 1.24%, COc1ccc(C(=O)Nc2nccs2)cc1 4.19%, COc1ccc(/C=C\c2nc(O)c([N+](=O)[O-])c(=O)[nH]2)cc1O 5.95%, O=c1[nH]c(/C=C\c2ccc(O)c(Cl)c2)nc(O)c1[N+](=O)[O-] 22.7%
